# Test results as given in the supplement of paper PMC10849652.
# Targets with a hit are over-represented here; the source holds about 7,900 in all. About 0.6% of all pairs of compound and target were hits. Values without a mark were called inactive.
# Compound: CC1=C(C2=C(C=C1)C(=O)C3=CC=CC=C3N2CCCN)C
# Experiment: log2 fold change, soluble protein after heating vs DMSO (PISA); higher = thermal stabilisation; K562 cells, 10 uM, 30 min; active = over 0.2 and 3.5 SD of the protein, either way, in both replicates (recomputed)
# In short: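 K562 cells at 2×10^6 cells/mL were exposed to 10 μM compound for 30 min, then aliquots were heated for 3 min across 48°C-58°C, pooled, and extracted in PBS containing 0.5% NP-40 at 4°C. The supernatant after 21,000xg for 90 min was taken as soluble protein and measured by TMTpro 16plex LC-MS/MS with channel sums equalised. Thermal stability is reported relative to control samples, with values from duplicates. Fold changes are given on a log2 scale.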
# Sequence of UniProt Q9P253 (Q9P253 whole entry, looked up): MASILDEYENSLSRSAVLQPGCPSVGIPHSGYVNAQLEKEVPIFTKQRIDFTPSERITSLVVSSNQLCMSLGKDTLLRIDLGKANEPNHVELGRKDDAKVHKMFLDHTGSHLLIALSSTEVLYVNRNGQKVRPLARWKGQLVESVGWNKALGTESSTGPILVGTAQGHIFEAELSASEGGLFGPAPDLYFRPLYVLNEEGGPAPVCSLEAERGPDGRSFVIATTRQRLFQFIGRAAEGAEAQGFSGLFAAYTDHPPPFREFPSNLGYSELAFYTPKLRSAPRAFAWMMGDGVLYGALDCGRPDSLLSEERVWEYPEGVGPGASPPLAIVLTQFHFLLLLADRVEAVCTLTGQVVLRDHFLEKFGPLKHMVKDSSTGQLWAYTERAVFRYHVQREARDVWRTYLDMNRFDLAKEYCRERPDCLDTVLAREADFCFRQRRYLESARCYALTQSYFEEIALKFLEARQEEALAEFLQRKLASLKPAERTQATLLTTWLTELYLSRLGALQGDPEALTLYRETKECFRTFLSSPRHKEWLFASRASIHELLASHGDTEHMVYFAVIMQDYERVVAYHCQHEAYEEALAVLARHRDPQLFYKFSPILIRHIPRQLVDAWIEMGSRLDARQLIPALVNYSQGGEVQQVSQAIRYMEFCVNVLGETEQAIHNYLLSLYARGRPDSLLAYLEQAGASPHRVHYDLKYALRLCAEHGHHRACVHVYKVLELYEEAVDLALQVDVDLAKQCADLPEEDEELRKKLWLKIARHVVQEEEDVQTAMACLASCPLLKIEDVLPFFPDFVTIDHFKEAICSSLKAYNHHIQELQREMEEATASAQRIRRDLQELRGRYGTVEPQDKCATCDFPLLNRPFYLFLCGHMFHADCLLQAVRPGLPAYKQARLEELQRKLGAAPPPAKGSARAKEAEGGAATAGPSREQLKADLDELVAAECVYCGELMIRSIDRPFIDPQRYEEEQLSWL
# Sequence of UniProt Q9Y5K5 (Q9Y5K5 whole entry, looked up): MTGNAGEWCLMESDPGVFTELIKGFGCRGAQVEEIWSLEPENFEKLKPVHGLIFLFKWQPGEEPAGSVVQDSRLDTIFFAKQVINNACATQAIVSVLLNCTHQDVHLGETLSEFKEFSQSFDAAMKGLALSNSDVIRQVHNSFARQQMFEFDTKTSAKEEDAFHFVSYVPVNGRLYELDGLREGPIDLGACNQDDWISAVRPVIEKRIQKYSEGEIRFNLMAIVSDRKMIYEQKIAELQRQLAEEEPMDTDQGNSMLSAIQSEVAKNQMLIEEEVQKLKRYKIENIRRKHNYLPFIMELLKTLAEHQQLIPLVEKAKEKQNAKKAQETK
# Sequence of UniProt Q16881 (Q16881 whole entry, looked up): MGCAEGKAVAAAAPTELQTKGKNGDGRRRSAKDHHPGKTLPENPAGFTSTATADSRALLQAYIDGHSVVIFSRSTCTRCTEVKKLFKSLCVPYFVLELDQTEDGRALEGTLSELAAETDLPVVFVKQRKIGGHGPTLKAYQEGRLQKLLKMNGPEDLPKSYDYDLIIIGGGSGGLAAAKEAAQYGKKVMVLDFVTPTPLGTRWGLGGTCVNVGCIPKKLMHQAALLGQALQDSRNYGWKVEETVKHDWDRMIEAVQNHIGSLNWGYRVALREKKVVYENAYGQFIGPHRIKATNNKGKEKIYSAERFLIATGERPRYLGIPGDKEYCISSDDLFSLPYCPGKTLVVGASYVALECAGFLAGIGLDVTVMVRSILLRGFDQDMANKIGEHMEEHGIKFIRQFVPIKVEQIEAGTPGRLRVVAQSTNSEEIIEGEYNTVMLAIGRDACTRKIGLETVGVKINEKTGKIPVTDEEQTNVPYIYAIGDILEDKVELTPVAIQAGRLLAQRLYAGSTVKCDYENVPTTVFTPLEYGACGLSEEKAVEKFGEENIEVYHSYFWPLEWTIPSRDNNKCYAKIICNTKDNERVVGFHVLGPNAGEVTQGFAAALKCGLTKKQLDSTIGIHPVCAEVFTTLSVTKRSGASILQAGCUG
# Sequence of UniProt Q7Z7N9 (Q7Z7N9 whole entry, looked up): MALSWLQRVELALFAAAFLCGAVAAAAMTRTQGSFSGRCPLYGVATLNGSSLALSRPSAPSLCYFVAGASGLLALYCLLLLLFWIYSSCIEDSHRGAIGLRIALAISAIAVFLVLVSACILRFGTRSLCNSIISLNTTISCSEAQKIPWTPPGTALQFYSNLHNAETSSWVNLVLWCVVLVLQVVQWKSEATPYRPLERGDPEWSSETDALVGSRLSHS
# Sequence of UniProt P49815 (P49815 whole entry, looked up): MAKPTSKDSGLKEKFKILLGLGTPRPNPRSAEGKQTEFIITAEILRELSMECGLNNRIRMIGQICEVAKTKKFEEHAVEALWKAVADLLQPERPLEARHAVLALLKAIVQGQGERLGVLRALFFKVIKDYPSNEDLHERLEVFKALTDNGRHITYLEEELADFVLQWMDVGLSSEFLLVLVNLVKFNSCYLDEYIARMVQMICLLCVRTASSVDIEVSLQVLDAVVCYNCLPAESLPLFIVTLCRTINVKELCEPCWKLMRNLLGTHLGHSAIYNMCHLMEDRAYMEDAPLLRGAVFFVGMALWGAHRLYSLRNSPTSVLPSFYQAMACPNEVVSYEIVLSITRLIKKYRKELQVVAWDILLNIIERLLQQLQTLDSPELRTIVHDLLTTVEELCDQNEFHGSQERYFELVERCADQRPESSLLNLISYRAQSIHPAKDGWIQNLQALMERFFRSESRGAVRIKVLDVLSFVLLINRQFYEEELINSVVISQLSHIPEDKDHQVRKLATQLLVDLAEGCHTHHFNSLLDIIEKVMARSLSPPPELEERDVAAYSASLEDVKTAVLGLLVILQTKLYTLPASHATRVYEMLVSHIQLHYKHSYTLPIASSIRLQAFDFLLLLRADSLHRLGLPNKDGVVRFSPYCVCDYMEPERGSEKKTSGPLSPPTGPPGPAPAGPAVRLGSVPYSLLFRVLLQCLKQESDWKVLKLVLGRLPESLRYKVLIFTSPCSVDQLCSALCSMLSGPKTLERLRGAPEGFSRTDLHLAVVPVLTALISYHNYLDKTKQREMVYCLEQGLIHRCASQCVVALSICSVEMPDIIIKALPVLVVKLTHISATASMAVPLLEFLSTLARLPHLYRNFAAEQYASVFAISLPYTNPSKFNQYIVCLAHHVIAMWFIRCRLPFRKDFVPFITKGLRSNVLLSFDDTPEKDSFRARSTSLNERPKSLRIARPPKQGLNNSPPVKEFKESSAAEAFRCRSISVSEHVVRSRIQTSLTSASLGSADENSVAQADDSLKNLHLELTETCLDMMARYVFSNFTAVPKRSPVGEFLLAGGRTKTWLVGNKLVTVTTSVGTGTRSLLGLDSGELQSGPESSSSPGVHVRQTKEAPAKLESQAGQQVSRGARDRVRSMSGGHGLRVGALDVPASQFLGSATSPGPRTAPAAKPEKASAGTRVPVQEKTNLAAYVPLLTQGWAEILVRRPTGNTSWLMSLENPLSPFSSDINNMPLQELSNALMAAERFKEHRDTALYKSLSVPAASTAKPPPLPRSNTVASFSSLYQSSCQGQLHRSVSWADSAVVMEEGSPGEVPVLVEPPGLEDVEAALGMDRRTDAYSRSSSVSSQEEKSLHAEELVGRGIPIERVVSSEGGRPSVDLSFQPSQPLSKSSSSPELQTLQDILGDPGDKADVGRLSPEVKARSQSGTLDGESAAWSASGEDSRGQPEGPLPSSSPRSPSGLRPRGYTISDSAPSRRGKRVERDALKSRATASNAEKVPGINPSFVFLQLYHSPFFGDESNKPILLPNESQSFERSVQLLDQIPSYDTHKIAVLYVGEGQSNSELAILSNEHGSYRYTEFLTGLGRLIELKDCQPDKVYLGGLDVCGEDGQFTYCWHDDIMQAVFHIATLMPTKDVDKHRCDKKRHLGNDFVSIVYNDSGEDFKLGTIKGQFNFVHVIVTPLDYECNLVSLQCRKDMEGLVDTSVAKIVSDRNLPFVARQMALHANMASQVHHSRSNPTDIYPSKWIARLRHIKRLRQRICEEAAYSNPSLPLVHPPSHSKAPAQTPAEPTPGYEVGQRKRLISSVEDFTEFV
# Sequence of UniProt Q9H267 (Q9H267 whole entry, looked up): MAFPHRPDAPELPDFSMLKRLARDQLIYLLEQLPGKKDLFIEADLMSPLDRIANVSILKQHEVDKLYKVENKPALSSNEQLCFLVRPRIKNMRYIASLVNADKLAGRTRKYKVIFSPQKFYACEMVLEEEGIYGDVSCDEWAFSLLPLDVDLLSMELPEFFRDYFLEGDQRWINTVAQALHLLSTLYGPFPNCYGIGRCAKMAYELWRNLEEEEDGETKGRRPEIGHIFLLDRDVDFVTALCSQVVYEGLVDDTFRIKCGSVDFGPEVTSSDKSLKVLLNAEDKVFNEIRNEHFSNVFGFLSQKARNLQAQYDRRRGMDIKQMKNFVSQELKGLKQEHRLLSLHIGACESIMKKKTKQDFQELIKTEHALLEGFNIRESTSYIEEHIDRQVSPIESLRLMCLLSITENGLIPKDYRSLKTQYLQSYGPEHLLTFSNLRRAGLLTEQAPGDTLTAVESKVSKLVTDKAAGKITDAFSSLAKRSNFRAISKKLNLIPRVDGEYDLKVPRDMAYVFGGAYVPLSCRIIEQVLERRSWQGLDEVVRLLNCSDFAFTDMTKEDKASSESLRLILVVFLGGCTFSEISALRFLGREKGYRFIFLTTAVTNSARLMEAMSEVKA
# Sequence of UniProt Q9BQB6 (Q9BQB6 whole entry, looked up): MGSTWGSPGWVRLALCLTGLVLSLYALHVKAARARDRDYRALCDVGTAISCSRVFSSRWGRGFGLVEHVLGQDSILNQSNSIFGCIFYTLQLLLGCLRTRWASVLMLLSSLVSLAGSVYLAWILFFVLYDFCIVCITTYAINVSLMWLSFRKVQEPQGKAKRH
row,Target,log2 fold change
1,UBE4A isoform 2 (UniProt Q14139),0.041
2,UCHL5 (UniProt Q9Y5K5),-0.018
3,VPS33B (UniProt Q9H267),0.049
4,VPS33A (UniProt Q96AX1),0.005
5,VPS18 (UniProt Q9P253),0.059
6,VKORC1 (UniProt Q9BQB6),0.049
7,TNFRSF8 (UniProt P28908),-0.022
8,TXNRD1 (UniProt Q16881),0.077
9,WDCP (UniProt Q9H6R7),0.023
10,TSC2 (UniProt P49815),0.105
11,TNPO3 (UniProt Q9Y5L0),-0.02
12,UBE3B (UniProt Q7Z3V4),-0.188
13,TMEM179B (UniProt Q7Z7N9),0.019
